# Screening results from PubChem BioAssay.
# ClpP mod – qHTS Assay for Activators of ClpP. actives 1.9% (n = 340,000). purified B. subtilis ClpP, FRET peptide cleavage, 20 min. Potency, µM (highest dose often 57.5 µM), for the others: at the top dose activity change, negative = active. ATP-dependent Clp protease proteolytic subunit (Bacillus subtilis (strain 168)), P80244; active = well fitted falling curve with a large enough effect; inconclusive = small, poorly fitted or top-dose-only effect; inactive = no such curve, though single readings can be large or run the other way; note: potency is the fitted concentration of half-maximal effect; the source files actives as falling curves though it sought activators and does not explain the sign; nearly all actives have a fitted effect of over 65% in size
#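 Purified B. subtilis ClpP, 10 microg/mL final in Tris/HCl pH8 with KCl, BSA, glycerol and Tween-20, cleaved an Abz/nitrotyrosine-quenched decapeptide. Fluorescence (ex 320, em 430) was read at 0 and 20 min at room temperature. Delta was normalized to 5.8 microM ADEP and DMSO/no-enzyme controls.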
# DRD3 agonist – activates the human D3 dopamine receptor. actives 0.58% (n = 410,000). D3R DiscoveRx beta-arrestin cells, luminescence, 90 min. max activation, %. P35462. AID 652048; in the data active = max activation above about 30%; note: 0% is about no effect
#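 Agonist mode: compounds and dopamine controls were applied to plated cells for 90 min at 37 degrees C after an overnight attachment at 1500 cells/well. Luminescent read-out followed 30 - 60 minutes at room temperature with DiscoveRx detection reagent.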
# GLP-1R inv ag – inverse agonists of human GLP-1 receptor | P43220 | HEK293 GLP-1R CRE-luciferase, luminescence, 24 h; GLP-1R form is constitutively active | Potency, µM (doses to about 38.3 µM), for inactives: top-dose activity change, negative = inhibition, usual class: inhibitors | actives 1.6% (n = 410,000) | AID 624417; note: potency is the fitted concentration of half-maximal effect; % is set by controls: 0 for no effect and ±100 for the full control effect; nearly all actives have a fitted effect of over 55% in size
#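 Luminescence readout: a drop in cAMP-driven luciferase signal flags inverse agonism at a constitutively active GLP-1R stably expressed in HEK293. Compound exposure lasted 24 hr at 37 deg C, 5% CO2.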
# GLP-1R agonist – agonists of human GLP-1 receptor; HEK293 GLP-1R CRE-luciferase, luminescence, 4-6 h; cells express a hypersensitive GLP-1R form; Potency, µM (doses to about 45.6 µM), for the others: at the highest dose activation, usual class: activators; actives 0.007% (n = 380,000); AID 624172; P43220; note: potency is the fitted concentration of half-maximal effect; % of control where 0% means no effect
# HEK293 tox – cytotoxic in the GLP-1 receptor inverse agonist counter-screen. actives 0.13% (n = 410,000). Potency, µM (doses to about 38.3 µM), for inactives: top-dose activity change, negative = inhibition, hits mostly inhibitors. AID 624418. HEK293 cAMP-luciferase reporter cells, luminescence, 24 h;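 note: loss of luciferase light is scored as toxicity; potency is the fitted concentration of half-maximal effect; % is set by controls: 0 for no effect and ±100 for the full control effect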
#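 Cells in DMEM/10% Nu serum/1% pen-strep, 1536-well format. Pre-incubated 12 h, dosed with 23 nL compound, incubated a further 24 h. Luciferase detection, 12 min at room temp, luminescence.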
# D3 antag – antagonists of human D3 dopamine receptor; actives 2.5% (n = 360,000); max response, negative = inhibition, %; D3R cells, DiscoveRx beta-arrestin luminescence, antagonist mode; stronger effect = lower value; AID 652054; in the data active = max response below about -50%; inconclusive = no clear call, values can overlap the other calls; note: % is set by controls: 0 for no effect and ±100 for the full control effect
#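 Cells expressing the human receptor were seeded at 1500 cells/well, incubated overnight at 37 degrees C in 5% CO2, then exposed to library compounds with dopamine controls for 90 minutes at 37 degrees C before luminescent detection.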
# An asterisk follows results filed as active; ? = inconclusive; nt = no result given. In the library only some 5.7% were active in any assay of this set; here they are far more common. Unless noted, calls come from the whole dose curve; as a rule, active = well fitted curve in the direction sought with a large enough effect; inconclusive = small, poorly fitted or top-dose-only effect, or another doubt; inactive = no such curve, though single readings can be large; an effect the other way counts as inactive or inconclusive.
SMILES,ClpP mod,DRD3 agonist,GLP-1R inv ag,GLP-1R agonist,HEK293 tox,D3 antag
Cc1ccc(NC(=O)CN2C(=O)CSc3ccc(S(=O)(=O)N4CCCCC4)cc32)cc1,0.5%,-5.0,5.01µM*,-0.5%,7.9%,-3.2
O=C(NCCN1CCOCC1)c1csc2c1CCCCC2,-1.3%,16.0,5.7%,-4.8%,-18.3%,-52.1*
O=C(/C=C/c1ccccc1)c1ccc(NC2=NCCCS2)cc1,-0.6%,16.6,?,-41.8%,?,-0.5
Cc1ccc(C(=O)C2CCN(CC(=O)Nc3ccc(N(C)C)cc3)CC2)cc1,0.1%,-63.2,0.0%,9.0%,4.8%,-81.9*
Cc1c(OCC(=O)N(C)C)ccc2c3c(c(=O)oc12)CCCCC3,3.6%,0.3,-5.7%,11.9%,-11.1%,14.9
Cc1ccc(S(=O)(=O)NCc2c(Cl)cccc2Oc2ccccc2)cc1,-0.9%,1.6,?,4.8%,1.2%,3.5
COc1cc(/C=N/NC(=O)c2cc(-c3cccc(OC(C)C)c3)nc3ccccc23)ccc1O,-3.7%,72.9*,?,-3.9%,?,61.8
OC[C@@H]1[C@@H](c2ccccc2)C(c2ccc(F)cc2)=NN1c1ccccc1,4.6%,37.7*,?,-2.3%,76.3%,72.3
O=S(=O)(c1ccc(OC(F)(F)F)cc1)N1CCC(O)(c2cccc(C(F)(F)F)c2)CC1,0.7%,1.0,?,-1.4%,-20.6%,2.4
Cc1cc(Cl)ccc1OCc1cc(=O)n2c3c(sc2n1)CCCC3,-2.8%,11.0,13.9%,-0.1%,-1.5%,nt
O=C1CC(N2CCN(c3ccccn3)CC2)C(=O)N1CC(c1ccccc1)c1ccccc1 (centres undefined),0.6%,-10.0,12.6µM*,-1.1%,0.0%,34.0
COc1ccc(Cc2c(C3CCCCC3)nc3c(C)cc(Br)cn23)c(C)c1,-8.3%,8.7,-11.0%,3.0%,-8.1%,7.4
Cc1ccc(NC(=S)N(CCCN2CCCC2)Cc2cccn2Cc2ccc(Cl)cc2)cc1C,nt,-18.2,?,11.2%,-26.7%,-26.0
COc1cc(/C=N/n2c(-c3cc(C)[nH]n3)n[nH]c2=S)ccc1O,nt,10.5,18.1%,3.4%,9.1%,?
CCN(CC)P(=O)(Nc1ccc(C)cc1Br)c1ccc(N(C)C)cc1NC(=O)c1ccco1 (centres undefined),nt,-16.5,?,7.8%,7.0%,-59.8*
c1ccc(CNCCCNCCCCNCCCNCc2ccccc2)cc1,-0.5%,-1.7,2.82µM*,-5.4%,?,22.5
CCc1ccc(NC(=S)N2CCN(c3cccc(OC)c3)CC2)cc1,0.8%,-5.2,?,-6.5%,-8.7%,-5.4
COC(=O)C1=CN(Cc2ccc(OC)cc2)C=C(C(=O)OC)C1c1cc(OC)c(OC)c(OC)c1,nt,-5.8,?,5.01µM*,248.0%,-3.4
Cc1ccc(C(=O)Nc2ccc3c(c2)C(=O)N(CC2CCCO2)C3=O)cc1 (centres undefined),0.4%,0.5,2.8%,0.2%,-19.7%,-13.3
COc1ccc(OC)c(CNC(=O)Cc2ccc(NC(=O)N3CCSc4ncccc43)cc2)c1,?,-0.2,-2.9%,nt,3.2%,nt
CC(=O)Nc1ccc2[nH]c(C)c(CC=C(Cl)Cl)c(=O)c2c1,31.6µM*,4.4,4.9%,-1.5%,-3.9%,-6.3
CCCCCCC(C)n1[nH]c(=O)c2c(C)cc(C)nc21 (centres undefined),nt,-26.1,10µM*,8.9%,20.1%,-1.9
O=C(NNC1=C(C(=O)C(F)(F)F)CCC1)c1ccccc1Cl,28.2µM*,7.8,?,8.9%,?,90.2
Cc1ccc([C@@H]2CC=C(C(=O)O)[C@H](c3ccc(F)cc3)N2S(=O)(=O)c2ccc(C)cc2)cc1,-0.7%,-20.9,?,-0.5%,-11.1%,-82.9*
Cc1cccc(N(C)S(=O)(=O)c2ccc3[nH]cc(C(=O)N4CCOCC4)c(=O)c3c2)c1,?,-2.9,9.9%,-20.1%,-11.7%,19.8
SMILES,ClpP mod,DRD3 agonist,GLP-1R inv ag,GLP-1R agonist,HEK293 tox,D3 antag
COc1cc(OC)c(C2C3=C(CCCC3=O)Nc3nc4ccccc4n32)cc1OC (centres undefined),25.1µM*,-6.5,-8.2%,-3.4%,-0.5%,1.8
C[n+]1ccc(/C=C/c2cc[n+](C)c3ccccc23)c2ccccc21,-12.7%,nt,nt,nt,nt,nt
COc1cc(-c2cc(-c3nnco3)c3ccccc3n2)cc(OC)c1OC,12.6µM*,0.7,39.3%,20.4%,2.7%,16.0
CC(CN1c2ccccc2Sc2ccccc21)N(C)C (centres undefined),-3.1%,-79.4,-4.0%,-1.3%,4.4%,-97.5*
O=C(NCc1ccccc1Cl)c1ccc(CS(=O)(=O)c2ccc(Br)cc2)o1,0.9%,-19.9,10µM*,nt,4.8%,nt
c1ccc2c(c1)nc1n2CCN1CCNC1CCCCC1,-1.2%,-0.9,-30.8%,-1.6%,-16.7%,0.0
COC(=O)c1ccc(CN2CCCC(C(=O)c3ccccc3OC)C2)cc1 (centres undefined),-1.1%,-25.2,?,6.2%,-5.5%,-51.3*
Clc1c(CSc2nc3ccccc3o2)nc2ccccn12,0.1%,3.4,?,8.7%,-2.6%,0.0
CCN(CC)Cc1c(C(=O)N/N=C/c2ccncc2)nnn1-c1nonc1N,nt,-11.2,-49.9%,0.2%,-9.8%,-19.4
O=C(c1ccccc1)N1CCN(CCc2ccccc2)CC1,-1.2%,-19.4,-10.4%,-1.1%,-15.5%,-5.9
COc1ccc(Cc2c(-c3ccco3)nc3ccc(Cl)cn23)c(C)c1,?,-14.4,7.4%,-1.3%,-5.2%,?
CCOC(=O)c1sc(=S)[nH]c1C,-2.3%,2.1,6.2%,-1.7%,1.8%,-52.3*
O=C(COC(=O)c1ccc(F)cc1F)Nc1cc(S(=O)(=O)N2CCOCC2)ccc1Cl,nt,-7.7,18.2%,6.0%,-9.5%,-12.6
CCOC(=O)/C=C/C(=O)Nc1ccccc1-c1ccccc1NC(=O)/C=C/C(=O)OCC,-1.4%,-4.9,?,-16.5%,-29.5%,-62.3*
COc1cccc(C(=O)O[C@H]2[C@H](C)NS(=O)(=O)[C@H]3C[C@@H]4C=C[C@]23O4)c1,-14.3%,-1.6,11.3%,-0.8%,4.8%,-1.5
